Laboratory results: PubChem BioAssay (NCATS)
Results filed as inconclusive are left out. Active and inactive are the calls of the source. Unless noted, calls follow the shape of the dose curve; as a rule, active = well fitted curve in the direction sought with a large enough effect; inconclusive = small, poorly fitted or top-dose-only effect, or another doubt; inactive = no such curve, though single readings can be large; an effect the other way counts as inactive or inconclusive.

Legend:
[1] = Validation screen for small molecules that induce DNA re-replication in SW480 colon adenocarcinoma cells (AID 504364); also: potency is read from the fitted curve at half-maximal effect
How it was run: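 Hoechst-stained SW480 nuclei, imaged at 405 nm excitation after 48 hr compound exposure, were counted for elevated DNA content as the re-replication signal.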

[2] = molecular target: Peptidyl-prolyl cis-trans isomerase NIMA-interacting 1 (Homo sapiens) (UniProt Q13526); assay: qHTS Validation Assay to Find Inhibitors of Pin1 (AID 504536; active = well fitted inhibition curve with a large enough effect in the polarisation, with a control signal flat, not every such curve was filed as active; the % refers to the polarisation)
How it was run: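 Fluorescence polarization competition: compounds (titration) displace HiFluor-488-labeled Pin1-1b peptide from Pin1 (0.3 uM final) in pH 7.5 HEPES buffer with DTT, 10 min at room temperature; %Activity normalized to no-enzyme wells, curves fitted.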

[3] = molecular target: Phosphoglycerate kinase, glycosomal (Trypanosoma brucei brucei) (UniProt P07378); assay: qHTS Validation Assay to Find Inhibitors of Phosphoglycerate Kinase (AID 504547); also: potency is read from the fitted curve at half-maximal effect
How it was run: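 In TEA buffer (100mM, pH 7.6) containing 5mM MgCl2 and 0.01% Tween-20, the GAPDH-coupled PGK reaction proceeded for 60 minutes at room temperature before a single luminescence reading using Kinase-Glo Plus.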

[4] = molecular target: phosphoglycerate mutase (Leishmania major) (UniProt Q4Q090); assay: qHTS Validation Assay to Find Inhibitors of Phosphoglycerate Mutase (AID 504548); settings: Potency: inhibition qHTS; also: potency is read from the fitted curve at half-maximal effect
How it was run: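 Lm PGAM at 1.25 nM final with substrate in 100 mM TEA pH 7.6, 5 mM MgCl2, 0.01% Tween-20; 45 min at room temperature. Kinase-GloPlus added, 10 min, end-point luminescence read.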

[5] = molecular target: Ubiquitin carboxyl-terminal hydrolase 1 (Homo sapiens) (UniProt O94782); assay: Inhibitors of USP1/UAF1: Pilot qHTS (AID 504865); also: nearly all actives have a fitted effect of over 35% in size; also: potency is read from the fitted curve at half-maximal effect
How it was run: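 Enzyme-free wells gave the negative control, while test wells held 1nM USP1/UAF1 preincubated with compound for 15 min at room temperature. Ub-Rho at 150nM final started the reaction, and fluorescence at 480/540 nm was recorded kinetically.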

[6] = qHTS for Inhibitors of ATXN expression: Validation of Cytotoxic Assay (AID 588349); also: potency is read from the fitted curve at half-maximal effect
How it was run: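 Toxicity of test compounds toward HEK293 cells is scored from cellular ATP content measured by CellTiter Glo. Cells receive titrated doses and incubate 72 hr at 37 degrees C beforehand.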

[7] = qHTS for Inhibitors of ATXN expression: Validation (AID 588378); also: nearly all actives have a fitted effect of over 75% in size; also: potency is read from the fitted curve at half-maximal effect
How it was run: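 After a 2 h attachment and 24 h compound incubation, HEK293-ATXN2-FFLuc wells are read for fluorescence at 405 nm excitation/525 nm emission as a viability measure, then for Bright-Glo luminescence reflecting ATXN2 expression.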

[8] = molecular target: Estrogen receptor (Homo sapiens) (UniProt P03372); assay: qHTS assay for small molecule antagonists of estrogen receptor alpha signaling (AID 588513; active = well fitted curve in the direction sought with a large enough effect in the signal ratio, with a control signal flat, not every such curve was filed as active; the % refers to the signal ratio)
How it was run: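 Antagonist-mode qHTS in ER-alpha-UAS-bla HEK 293 cells: compound titration, 0.5nM estradiol for 18 h, CCF4 fluorescence, Hill-derived IC50.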

Measured: Potency

phosphoglycerate mutase (Leishmania major), sequence (Q4Q090 1-553): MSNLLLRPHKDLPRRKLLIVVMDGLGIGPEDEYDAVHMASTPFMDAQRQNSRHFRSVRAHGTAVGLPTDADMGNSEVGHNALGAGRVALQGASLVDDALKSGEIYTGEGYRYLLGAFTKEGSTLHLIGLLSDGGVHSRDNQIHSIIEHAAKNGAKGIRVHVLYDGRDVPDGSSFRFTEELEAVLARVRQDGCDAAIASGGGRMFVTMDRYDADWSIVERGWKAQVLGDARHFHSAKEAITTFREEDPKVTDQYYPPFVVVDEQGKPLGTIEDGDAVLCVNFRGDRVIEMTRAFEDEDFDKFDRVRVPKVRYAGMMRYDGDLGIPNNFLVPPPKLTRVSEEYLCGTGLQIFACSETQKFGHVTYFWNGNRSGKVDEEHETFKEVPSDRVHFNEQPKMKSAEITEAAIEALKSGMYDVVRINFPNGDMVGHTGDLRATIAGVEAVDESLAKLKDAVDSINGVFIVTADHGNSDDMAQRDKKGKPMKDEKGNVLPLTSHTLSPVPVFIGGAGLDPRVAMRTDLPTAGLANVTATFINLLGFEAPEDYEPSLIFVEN
Phosphoglycerate kinase, glycosomal (Trypanosoma brucei brucei), sequence (P07378 whole entry, looked up): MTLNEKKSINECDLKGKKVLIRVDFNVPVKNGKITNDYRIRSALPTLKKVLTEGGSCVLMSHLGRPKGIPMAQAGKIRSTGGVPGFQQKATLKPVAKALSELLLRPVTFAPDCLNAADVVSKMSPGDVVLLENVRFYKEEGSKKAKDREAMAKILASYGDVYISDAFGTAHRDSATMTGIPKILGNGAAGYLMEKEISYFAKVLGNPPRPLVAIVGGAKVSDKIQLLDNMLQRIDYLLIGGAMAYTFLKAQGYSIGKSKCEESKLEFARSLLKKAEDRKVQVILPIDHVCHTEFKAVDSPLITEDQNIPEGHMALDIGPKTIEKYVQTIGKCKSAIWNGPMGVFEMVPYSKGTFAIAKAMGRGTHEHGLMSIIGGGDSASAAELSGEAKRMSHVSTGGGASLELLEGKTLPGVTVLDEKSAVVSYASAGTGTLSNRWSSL
Ubiquitin carboxyl-terminal hydrolase 1 (Homo sapiens), sequence (O94782 whole entry, looked up): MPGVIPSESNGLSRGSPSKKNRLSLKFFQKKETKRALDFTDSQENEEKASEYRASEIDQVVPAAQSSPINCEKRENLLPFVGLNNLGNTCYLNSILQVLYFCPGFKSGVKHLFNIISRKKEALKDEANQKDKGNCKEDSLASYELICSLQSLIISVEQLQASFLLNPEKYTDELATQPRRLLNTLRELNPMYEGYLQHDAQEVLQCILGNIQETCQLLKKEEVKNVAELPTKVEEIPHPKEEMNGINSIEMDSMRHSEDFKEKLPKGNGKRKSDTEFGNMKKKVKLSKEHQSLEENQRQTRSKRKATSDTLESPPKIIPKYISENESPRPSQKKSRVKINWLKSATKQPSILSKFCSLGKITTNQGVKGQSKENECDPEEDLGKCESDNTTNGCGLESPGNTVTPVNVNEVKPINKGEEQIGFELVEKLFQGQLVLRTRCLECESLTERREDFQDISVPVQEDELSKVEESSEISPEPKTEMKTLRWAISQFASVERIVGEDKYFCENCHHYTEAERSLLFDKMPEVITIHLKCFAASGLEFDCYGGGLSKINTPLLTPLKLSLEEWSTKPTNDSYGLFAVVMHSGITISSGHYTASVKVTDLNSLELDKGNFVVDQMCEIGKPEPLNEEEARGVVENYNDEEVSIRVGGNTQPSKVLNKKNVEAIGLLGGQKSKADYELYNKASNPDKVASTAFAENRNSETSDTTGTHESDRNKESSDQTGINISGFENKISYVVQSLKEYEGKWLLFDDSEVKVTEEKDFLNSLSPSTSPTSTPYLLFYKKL
Peptidyl-prolyl cis-trans isomerase NIMA-interacting 1 (Homo sapiens), sequence (Q13526 whole entry, looked up): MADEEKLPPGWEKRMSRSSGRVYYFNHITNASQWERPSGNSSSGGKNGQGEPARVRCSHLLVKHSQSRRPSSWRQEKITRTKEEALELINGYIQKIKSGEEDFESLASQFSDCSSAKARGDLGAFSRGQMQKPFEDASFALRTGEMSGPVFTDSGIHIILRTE
Estrogen receptor (Homo sapiens), sequence (P03372 whole entry, looked up): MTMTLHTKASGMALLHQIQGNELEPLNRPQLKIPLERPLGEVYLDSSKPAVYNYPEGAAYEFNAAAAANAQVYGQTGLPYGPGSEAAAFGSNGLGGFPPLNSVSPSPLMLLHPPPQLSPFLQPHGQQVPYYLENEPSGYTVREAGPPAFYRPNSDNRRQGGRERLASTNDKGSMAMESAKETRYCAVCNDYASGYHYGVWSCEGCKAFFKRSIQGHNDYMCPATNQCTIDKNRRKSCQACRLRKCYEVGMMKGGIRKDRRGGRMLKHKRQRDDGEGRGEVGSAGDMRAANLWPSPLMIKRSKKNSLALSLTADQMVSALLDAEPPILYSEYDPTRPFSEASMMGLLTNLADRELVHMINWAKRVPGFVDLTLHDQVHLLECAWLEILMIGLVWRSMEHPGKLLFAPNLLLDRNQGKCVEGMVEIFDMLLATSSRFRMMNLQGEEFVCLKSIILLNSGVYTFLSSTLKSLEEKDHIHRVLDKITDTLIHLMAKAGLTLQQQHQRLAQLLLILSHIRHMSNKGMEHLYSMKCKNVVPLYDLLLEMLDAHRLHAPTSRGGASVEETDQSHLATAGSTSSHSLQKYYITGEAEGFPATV

CN(C)CCC(c1ccc(Cl)cc1)c1ccccn1 (stereo not given)
inactive: [1] | [2] | [3] | [4] | [5]

CN(C)c1nc(N)c(C(=O)N=C(N)N)nc1Cl
not listed: [7] | [8]
inactive: all other assays above

Nc1ccn([C@@H]2O[C@H](CO)[C@@H](O)[C@@H]2O)c(=O)n1
inactive: [1]

CC(C)NC[C@H](O)COc1cccc2[nH]ccc12
not listed: [8]
inactive: all other assays above

Cc1ccc(O)c(N=Nc2ccccc2)n1
active: [3] 10.7 µM | [4] 10.7 µM
inactive: [1] | [2]

N=C(N)SCCc1ccc(CCSC(=N)N)cc1
not listed: [8]
inactive: all other assays above

N[C@@H](CC(=O)O)C(=O)O
not listed: [7] | [8]
inactive: all other assays above

C[C@@H](CN1CCC(Cc2ccccc2)CC1)[C@@H](O)c1ccc(O)cc1
not listed: [7] | [8]
inactive: all other assays above

O=C(O)CC[C@@H](C(=O)O)N1C(=O)c2ccccc2C1=O
not listed: [7] | [8]
inactive: all other assays above

CNCC[C@H](Oc1ccc(C(F)(F)F)cc1)c1ccccc1
inactive: [1] | [2] | [3] | [4] | [5]

CN(C)C(N)=NCCC[C@H](N)C(=O)O
not listed: [7] | [8]
inactive: all other assays above

CN1CCc2cc(O)c(O)cc2C(c2ccccc2)C1 (stereo not given)
inactive: [1] | [2] | [3] | [4] | [5]

CO/N=C(\C(=O)N[C@@H]1C(=O)N2C(C(=O)O)=C(COC(C)=O)CS[C@H]12)c1csc(N)n1 (stereo in doubt)
inactive: [1]

O=C(O)c1cc(=O)c2c(Cl)cc(Cl)cc2[nH]1
not listed: [7] | [8]
inactive: all other assays above

CN1[C@@H](CC(=O)c2ccccc2)CCC[C@H]1C[C@H](O)c1ccccc1
inactive: [1] | [2] | [3] | [4] | [5]

Oc1ccc(C2CNCc3sccc32)cc1O (stereo not given)
inactive: [1] | [2] | [3] | [4] | [5]

CC12C(=O)OC(=O)C1(C)C1CCC2O1 (stereo not given)
inactive: [1] | [2] | [3] | [4] | [5]

CN[C@H](CC(C)C)C(=O)N[C@H]1C(=O)N[C@@H](CC(N)=O)C(=O)N[C@H]2C(=O)N[C@H]3C(=O)N[C@H](C(=O)N[C@H](C(=O)O)c4cc(O)cc(O)c4-c4cc3ccc4O)[C@H](O)c3ccc(c(Cl)c3)Oc3cc2cc(c3O[C@@H]2O[C@H](CO)[C@@H](O)[C@H](O)[C@H]2O[C@H]2C[C@](C)(N)[C@H](O)[C@H](C)O2)Oc2ccc(cc2Cl)[C@H]1O
inactive: [1]

NCCCCCCCCCCN
inactive: [1] | [2] | [3] | [4] | [5]

CC1CN(S(=O)(=O)c2cccc3cnccc23)CCN1 (stereo not given)
not listed: [7] | [8]
inactive: all other assays above

OCC1O[C@H](O)C(Cl)C(O)C1O (stereo not given in full)
not listed: [7] | [8]
inactive: all other assays above

NC[C@@H]1O[C@H](C23CC4CC(CC(C4)C2)C3)Cc2c1ccc(O)c2O
active: [6] 31.6 µM | [7] 20 µM
not listed: [8]
inactive: all other assays above

CN1C2CCC1CC(OC(=O)C(O)c1ccccc1)C2 (stereo not given)
not listed: [7] | [8]
inactive: all other assays above

S=C(S)OC1CC2CC1C1CCCC21 (stereo not given)
inactive: [1] | [2] | [3] | [5] | [6]

COc1cc2c(CCNC(C)=O)c[nH]c2cc1Cl
not listed: [8]
inactive: all other assays above

CN1CCc2cc(NC(=O)Nc3cccnc3)ccc21
not listed: [8]
inactive: all other assays above

CCCCC/C=C\CC(O)/C=C/c1cccc(CC(O)CCCCO)n1 (stereo not given)
not listed: [5] | [8]
inactive: all other assays above

COc1ccccc1CNCCCCCCNCCCCCCCCNCCCCCCNCc1ccccc1OC
not listed: [6] | [8]
inactive: all other assays above

CC(COc1ccc(/C=C/c2ccccc2)cc1)[N+](C)(C)C (stereo not given)
not listed: [8]
inactive: all other assays above

CC(=O)N[C@H](C(=O)O)C(C)(C)SN=O
not listed: [8]
inactive: all other assays above

CN(C)c1nc2c(Br)c(Br)c(Br)c(Br)c2[nH]1
not listed: [8]
inactive: all other assays above

CC(C)(C=O)Cc1cc(C(C)(C)C)c(O)c(C(C)(C)C)c1
inactive: [1] | [2] | [3] | [5]

Brc1c(Br)c(Br)c2n[nH]nc2c1Br
inactive: [1] | [2] | [3] | [4] | [6]

C[N+](C)(CCCCCC[N+](C)(C)CCCN1C(=O)c2cccc3cccc(c23)C1=O)CCCN1C(=O)c2cccc3cccc(c23)C1=O
not listed: [8]
inactive: all other assays above

NCCSSCCN
not listed: [8]
inactive: all other assays above

O=C(O)CNC(=O)C(CS)Cc1ccccc1 (stereo not given)
not listed: [5] | [8]
inactive: all other assays above

Cc1cc(NC(=O)Nc2ccc3c(ccn3C)c2)sn1
not listed: [6] | [8]
inactive: all other assays above

O=c1[nH]c2cc(C(F)(F)F)ccc2n1-c1cc(C(F)(F)F)ccc1O
inactive: [1] | [2] | [3] | [4] | [6]

C[C@@H](NC(=O)/C(C#N)=C/c1ccc(O)c(O)c1)c1ccccc1
inactive: [1] | [2] | [3] | [5]

CN=c1nc(-c2ccccc2)n(-c2ccccc2)s1
inactive: [1] | [2] | [3] | [5]

O=C(O)c1cc([N+](=O)[O-])ccc1NCCCc1ccccc1
inactive: [1] | [2] | [3] | [4] | [7]

NC(CCCP(=O)(O)O)C(=O)O (stereo not given)
not listed: [5] | [8]
inactive: all other assays above

Fc1ccc(C(OCCCc2cnc[nH]2)c2ccc(F)cc2)cc1
inactive: [1] | [2] | [3] | [4] | [6]

c1ccc(-c2ccccn2)nc1
not listed: [8]
inactive: all other assays above

CCCCCCCCCCCCCCCCCC(=O)OC(CC(=O)O)C[N+](C)(C)C (stereo not given)
active: [1] 11.6 µM
inactive: [2] | [3] | [4] | [7]

CCCn1c(=O)c2[nH]c(-c3ccc(OCC(=O)NCCN)cc3)nc2n(CCC)c1=O
not listed: [6] | [8]
inactive: all other assays above

Cn1c(=O)c2[nH]c(-c3ccccc3)nc2n(C)c1=O
not listed: [8]
inactive: all other assays above

CN1CCc2ccccc2Cc2[nH]c3ccccc3c2CC1
not listed: [8]
inactive: all other assays above

C#CCN1C(C)=C(C(=O)OC)C(c2cccc([N+](=O)[O-])c2)C(C(=O)OCC)=C1C (stereo not given)
inactive: [1] | [2] | [3] | [4] | [6]

NCCNC(=O)c1ncsc1-c1cccc(F)c1
not listed: [8]
inactive: all other assays above

Fc1cccc(/C=N/N=C/c2cccc(F)c2)c1
not listed: [8]
inactive: all other assays above

CCCN(CC1CC1)c1nc(C)nc(Nc2c(Cl)cc(Cl)cc2Cl)c1Cl
not listed: [8]
inactive: all other assays above

CN1CCC[C@H]1c1cccnc1
inactive: all assays above

O=C(O)[C@@H]1C[C@H](C(=O)O)N1
not listed: [8]
inactive: all other assays above

O=C1O/C(=C/Br)CCC1c1cccc2ccccc12 (stereo not given)
active: [6] 31.6 µM
inactive: [1] | [2] | [3] | [4]

COc1cccc(OC)c1OCCNCC1COc2ccccc2O1 (stereo not given)
not listed: [8]
inactive: all other assays above

Cc1ccc(C(=O)O[C@H](C(=O)O)[C@@H](OC(=O)c2ccc(C)cc2)C(=O)O)cc1 (tested in a mixture with another compound)
not listed: [8]
inactive: all other assays above

O=S(=O)(c1cccc2c(I)cccc12)N1CCCNCC1
active: [7] 12.6 µM
not listed: [6] | [8]
inactive: all other assays above

COC(=O)c1c(C)[nH]c(C)c1C(=O)c1ccccc1Cc1ccccc1
not listed: [5] | [8]
inactive: all other assays above

NC(=O)C(=O)O
not listed: [4] | [8]
inactive: all other assays above

O=C(O)[C@@H]1C[C@@H](C(=O)O)N1
not listed: [2] | [8]
inactive: all other assays above

COc1cc2nc(N3CCN(C(=O)OCc4ccccc4)C(C(=O)NC(C)(C)C)C3)nc(N)c2cc1OC (stereo not given)
inactive: [2] | [3] | [4] | [5]

CC(C)ON([C@@H](C(=O)NO)C(C)C)S(=O)(=O)c1ccc(-c2ccccc2)cc1
inactive: [2] | [3] | [4]

N.N.O=C(O)C1(C(=O)O)CCC1.[Pt]
inactive: [1] | [6] | [7]
active: [5] 28.2 µM
